Measured values taken from PubChem BioAssay (Tox21).
Values joined by “and” are separate entries in the source; they are usually repeats but may differ in a detail not shown here. Equal values may be shown once. Inconclusive results are not listed. Active and inactive are the calls of the source. Unless noted, the call rests on the fitted dose curve; in most records, active means well fitted curve in the direction sought with a large enough effect in the repeat runs; inconclusive means weak or mixed curves; inactive means no such curve, though single readings can be large; an effect the other way counts as inactive or inconclusive.

Tests used:
[1] = qHTS assay to identify small molecule antagonists of the vitamin D receptor (VDR) signaling pathway - cell viability counter screen (AID 743225); further: nearly all actives have a fitted effect of over 50% in size; further: potency means the concentration at half of the fitted maximal effect
Summary of the method: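 Cytotoxicity toward the VDR-bla HEK 293T line was scored by ATP-based CellTiter-Glo luminescence, read in the wells already used for the beta-lactamase readout after 16 h compound treatment under 3 nM 1-alpha,25-dihydroxyvitamin D3 stimulation.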

[2] = qHTS assay to identify small molecule agonists of the endoplasmic reticulum stress response signaling pathway - cell viability counter screen (AID 1159517; calls by dose curve; further: nearly all actives have a fitted effect of over 50% in size; further: potency means the concentration at half of the fitted maximal effect)
Summary of the method: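 Cells, HeLa ESRE-bla; density, 1,500/well; dosing, 5 hr at 37 C, 5% CO2; readout, CellTiter-Glo luminescence after 30 min RT.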

[3] = target: Nuclear receptor ROR-gamma (Homo sapiens) (UniProt P51449); assay: qHTS assay to identify small molecule antagonists of the retinoid-related orphan receptor gamma (ROR-gamma) signaling pathway (AID 1159521;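 further: CHO cells with doxycycline inducible ROR-gamma driving an RORE luciferase reporter; top concentration of the series differs between compounds; nearly all actives have a fitted effect of over 50% in size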)
Summary of the method: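 Readout: ONE-Glo luciferase luminescence, 30 min at room temperature. System: Tet-on RORγ CHO, RORE-LUC. Sequence: compound 2 h, doxycycline 1 uM final, 16 h at 37 C.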

[4] = qHTS assay to identify small molecule agonists of the retinoic acid receptor (RAR) signaling pathway (AID 1159553); further: potency means the concentration at half of the fitted maximal effect
Summary of the method: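 C3RL4 RARE-luciferase cells were seeded at 1,000/well and grown overnight at 37 C, then exposed to compounds for 6 hr at 37 C, 5% CO2. Luciferase reagent was added and luminescence was read after 30 min at room temperature.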

[5] = qHTS assay to identify small molecule antagonists of the estrogen related receptor (ERR) signaling pathway from Tox21 library - cell viability counter screen (AID 1224834); further: nearly all actives have a fitted effect of over 30% in size; further: potency means the concentration at half of the fitted maximal effect
Summary of the method: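 ERR reporter cells, 2,000 per well, rested 6 h, then exposed to compound in DMSO for 17.5 hours at 37 C. Viability read as fluorescence after 30 min with CellTiter-Fluor.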

[6] = qHTS assay to identify small molecule agonists of the AP-1 signaling pathway - cell viability counter screen (AID 1159525; calls by dose curve; further: nearly all actives have a fitted effect of over 55% in size; further: potency means the concentration at half of the fitted maximal effect)
Summary of the method: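 Luminescent ATP readout (Cell Titer Glo, 30 min RT), normalised to DMSO and tetra n-octyl ammonium bromide controls. Cells were ME-180 AP-1-bla in 0.5% dialyzed FBS Opti-MEM, with a 5 h, 37 °C compound exposure.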

[7] = qHTS assay to identify small molecule antagonists of the retinoid acid receptor (RAR) signaling pathway - cell viability counter screen (AID 1159551); further: nearly all actives have a fitted effect of over 35% in size
Summary of the method: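 C3RL4 RARE-luciferase cells, 1,000/well, incubated overnight, then dosed with compound plus 1 uM retinol (final). After 6 hr at 37 C, viability read by CellTiter-Glo ATP luminescence following 30 min at room temperature.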

[8] = qHTS assay to identify small molecule antagonists of the retinoic acid receptor (RAR) signaling pathway (AID 1159552; further: nearly all actives have a fitted effect of over 50% in size; further: potency means the concentration at half of the fitted maximal effect)
Summary of the method: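 Overnight-plated C3RL4 reporter cells get compound, then retinol to 1 uM final; plates sit 6 hr at 37 C, 5% CO2. A luciferase reagent is added and light output recorded after 30 min at room temperature.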

[9] = qHTS assay to identify small molecule agonists of the vitamin D receptor (VDR) signaling pathway - cell viability counter screen (AID 743224); further: nearly all actives have a fitted effect of over 50% in size; further: potency means the concentration at half of the fitted maximal effect
Summary of the method: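 VDR-bla cells, 4 h after plating, exposed to compounds for 16 h at 37C; viability then read in the same wells as CellTiter-Glo luminescence after 30 min at room temperature, following the bla FRET read.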

[10] = qHTS assay to identify small molecule agonists of the RXR signaling pathway - cell viability counter screen (AID 1159529); further: nearly all actives have a fitted effect of over 50% in size; further: potency means the concentration at half of the fitted maximal effect
Summary of the method: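 Tox21 10K compounds were tested for cytotoxicity against GeneBLAzer RXR-alpha HEK 293T cells grown in 2% charcoal-stripped FBS. Exposure lasted 16 hr at 37 C, 5% CO2; viability read by CellTiter-Glo luminescence.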

[11] = target: Retinoic acid receptor RXR-alpha (Homo sapiens) (UniProt P19793); assay: qHTS assay to identify small molecule agonists of the RXR signaling pathway (AID 1159527; calls by dose curve; further: nearly all actives have a fitted effect of over 35% in size)
Sequence of Retinoic acid receptor RXR-alpha (Homo sapiens) (P19793 whole entry, looked up): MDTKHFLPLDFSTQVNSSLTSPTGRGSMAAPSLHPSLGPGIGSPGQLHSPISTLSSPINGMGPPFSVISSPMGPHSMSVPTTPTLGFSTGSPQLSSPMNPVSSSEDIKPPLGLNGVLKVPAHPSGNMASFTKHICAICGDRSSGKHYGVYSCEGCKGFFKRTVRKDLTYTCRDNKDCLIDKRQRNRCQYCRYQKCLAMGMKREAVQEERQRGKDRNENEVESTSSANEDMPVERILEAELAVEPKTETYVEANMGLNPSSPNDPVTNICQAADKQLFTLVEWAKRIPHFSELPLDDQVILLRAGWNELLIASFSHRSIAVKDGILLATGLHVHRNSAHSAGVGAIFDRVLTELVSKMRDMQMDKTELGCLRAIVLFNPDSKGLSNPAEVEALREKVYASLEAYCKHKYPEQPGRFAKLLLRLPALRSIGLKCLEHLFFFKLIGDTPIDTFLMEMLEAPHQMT
Summary of the method: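 Reporter activation is measured as beta-lactamase activity via FRET substrate cleavage (emission 460/530 nm) in HEK 293T cells expressing an RXR-alpha-driven bla construct, following 16 hr compound exposure at 37 C.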

[12] = qHTS assay to identify small molecule agonists of the estrogen related receptor (ERR) signaling pathway (AID 1224820)
Summary of the method: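 Quantitative HTS of the LOPAC library used NTP ERR reporter cells treated 18 h at 37 C. Signal is luminescence after One-Glo addition and a 30 min room-temperature incubation.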

[13] = test system: estrogen-related receptor alpha (ERRalpha) with PGC-1alpha coactivator, human; assay: qHTS assay to identify small molecule antagonists of the estrogen related receptor signaling pathway with the pleiotropic PPARgamma coactivator (PGC) (AID 1224821; calls by dose curve)
Summary of the method: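 Quantitative HTS for antagonism: PGC/ERR cells received compounds after 6 h attachment and were incubated 18 h at 37 C, with luminescence (One-Glo) as the endpoint.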

[14] = qHTS assay to identify small molecule agonists of the estrogen related receptor signaling pathway with the pleiotropic PPARgamma coactivator (PGC) (AID 1224823)
Summary of the method: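 Cell-based luciferase assay in the NTP-supplied PGC/ERR line, 2,000 cells/well; 18 h compound exposure at 37 C, luminescence after One-Glo.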

[15] = qHTS assay to identify small molecule antagonists of the retinoid-related orphan receptor gamma (ROR-gamma) signaling pathway - cell viability counter screen (AID 1159520); further: nearly all actives have a fitted effect of over 50% in size
Summary of the method: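 Cytotoxicity was read from cellular ATP (CellTiter-Glo luminescence) after 16 hr at 37 C with 1 uM doxycycline induction. The inducer was added 2 hr after compound transfer to Tet-on ROR gamma CHO cells.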

[16] = qHTS assay to identify small molecule agonists of the AP-1 signaling pathway (AID 1159526; calls by dose curve)

Measured: Potency

CN(Cc1cc(Br)cc(Br)c1N)C1CCCCC1
inactive: [1] | [2] | [3] | [4] | [5]

Cc1c(C)n(Cc2ccccc2)c2ccc(C(=O)OCCN(C)C)cc12
inactive: [2] | [6] | [7] | [8] | [4]

O=Nc1ccc(NO)cc1
inactive: [9] | [1] | [2] | [6] | [10] | [8] | [5]

CCCCC(CC)COC(=O)c1ccc(O)cc1 (stereo unspecified)
inactive: [8] | [4]
active: [9] 21.8 µM and 49 µM | [1] 15.4 µM and 38.9 µM | [2] 49 µM | [6] 24.5 µM and 49 µM | [10] 38.8 µM and 49 µM | [5] 43.1 µM

Cc1cc(Nc2ccc(O)cc2)ccc1N
inactive: [9] | [1] | [2] | [6] | [11] | [8] | [4]
active: [5] 30.5 µM

COc1ccccc1OCCNCC(O)COc1cccc2[nH]c3ccccc3c12 (stereo unspecified)
inactive: [2] | [7] | [4] | [12] | [13] | [14]
active: [10] 19 µM | [5] 23.7 µM

Cc1cnccn1
inactive: [15] | [3] | [6] | [16] | [11] | [10] | [7] | [8]

O=C1Nc2ccc(Cl)cc2[C@@](C#CC2CC2)(C(F)(F)F)O1
active: [8] 29.8 µM
inactive: [9] | [2] | [3] | [7] | [4]

CCOB(OCC)OCC
inactive: [15] | [3] | [6] | [16] | [11] | [10] | [7] | [8]

CCCSS/C(CCO)=C(\C)N(C=O)Cc1cnc(C)nc1N
active: [8] 29.8 µM
inactive: [9] | [1] | [2] | [3] | [16] | [7]

Cc1c(-c2ccc(O)cc2)n(Cc2ccc(OCCN3CCCCCC3)cc2)c2ccc(O)cc12
active: [10] 26.8 µM | [5] 29.8 µM
inactive: [2]

CCN(CC)CCOC(=O)C1(C2CCCCC2)CCCCC1
inactive: [1] | [2]
active: [10] 12 µM

Oc1ccc(-c2ccccc2)c(Cl)c1
inactive: [1] | [2] | [3] | [11] | [7] | [8]

CCc1ccc(C)nc1
inactive: [15] | [3] | [6] | [16] | [11] | [10] | [7] | [8]

C[n+]1c2cc(N)ccc2cc2ccc(N)cc21 (tested in a mixture with another compound)
inactive: [2] | [6]
active: [8] 23.7 µM

CC(C)(C)c1cc(/C=C2\SC(=N)NC2=O)cc(C(C)(C)C)c1O
active: [9] 49 µM | [1] 43.6 µM | [2] 54.9 µM | [5] 61.1 µM
inactive: [6] | [7] | [4]

CCN(CC)c1ccc(N)cc1
inactive: [1] | [2] | [8]
active: [9] 20 µM | [4] 3.15 µM | [5] 28.1 µM
